Assay outcomes from PubChem BioAssay.
BLM inh: qHTS Assay for Inhibitors of Bloom's syndrome helicase (BLM); Potency, µM (top dose mostly 56.1 µM), for the others: at the top dose activity change, negative = inhibition, usual class: inhibitors; hit rate 0.2% among 350,000; recombinant BLM DNA unwinding, fluorescence dequenching; AID 2528, 2010;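 note: potency is the fitted concentration of half-maximal effect; plate controls were vehicle for no effect and no enzyme for full effect; nearly all actives have a fitted effect of over 35% in size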
WRN inhibitor: qHTS for Inhibitors of WRN Helicase | WRN helicase unwinding, fluorescent forked duplex, kinetic | Potency, µM (series often up to 114 µM), for the others: at the highest dose activity change, negative = inhibition, most hits filed as inhibitors | hit rate 0.46% among 360,000 | Bifunctional 3'-5' exonuclease/ATP-dependent helicase WRN (Homo sapiens), Q14191; note: potency is the fitted concentration of half-maximal effect; % is set by controls: 0 for no effect and ±100 for the full control effect; nearly all actives have a fitted effect of over 55% in size
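Kinetic fluorescence helicase assay: unwinding of a quenched forked DNA duplex (100 nM final) with 2 mM ATP final raises red fluorescence (525/598 nm). Compounds sat 15 min at room temperature with 20 nM WRN beforehand.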
GCN5L2 inh-1: qHTS Assay for Inhibitors of GCN5L2 | Histone acetyltransferase KAT2A (Homo sapiens), Q92830 | GCN5L2 HAT assay, ThioGlo1 CoA-SH fluorescence | Potency, µM (titrated, usually from 58.9 µM), without a hit: at the top dose activity change, negative = inhibition, most hits filed as inhibitors | hit rate 0.21% among 390,000; note: potency is the fitted concentration of half-maximal effect; % is set by controls: 0 for no effect and ±100 for the full control effect
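Enzyme at 20nM final was mixed with library compounds for 15 min at room temperature. Peptide H3(1-25) at 75uM, acetyl-CoA at 70uM and ThioGlo1 at 50uM were then added. Plates were read immediately and after 20 min (Ex340nm/Em540nm).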
RECQ1 helicase: qHTS Assay for Inhibitors of RecQ-Like Dna Helicase 1 (RECQ1); RECQ1 DNA unwinding, red fluorescence kinetic read; Potency, µM (titrated, usually from 57.3 µM), inactives show top-dose activity, negative = inhibition, actives largely listed as inhibitors; hit rate 0.54% among 240,000; AID 2549, 2010;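 note: potency is the fitted concentration of half-maximal effect; plate controls were vehicle for no effect and no enzyme for full effect; nearly all actives have a fitted effect of over 30% in size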
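50 nM RECQ1T1 preincubated 15 min with compound in Tris pH 8.0 buffer with MgCl2, DTT, Tween-20 and 2.5 ug/ml poly(dI-dC); started with 200 nM TAMRA/BHQ-2 forked duplex and 2 mM ATP. Unwinding read as fluorescence (525/598 nm), two reads 2 h apart.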
ERG Ets-DNA blk: qHTS for Small Molecule Inhibitors of the ERG Ets/DNA interaction. fluorescence polarization, His-ERG Ets domain / labelled DNA. Potency, µM (top dose mostly 76.9 µM), inactives show at the highest dose FP activity, negative = inhibition, hits mostly inhibitors. hit rate 0.028% among 370,000. AID 624246, 2012; active = well fitted inhibition curve with a large enough effect in the polarisation, with a control signal flat; inconclusive = small, poorly fitted or top-dose-only effect, or effect the other way, or a change in a side signal; inactive = no such curve, though single readings can be large or run the other way; the % refers to the polarisation;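 note: polarization taken with two DNA probes labelled with fluorescein and Texas red; potency is the fitted concentration of half-maximal effect; % of control where 0% means no effect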
Target sequence (P11308 whole entry, looked up, the tested form may be a part): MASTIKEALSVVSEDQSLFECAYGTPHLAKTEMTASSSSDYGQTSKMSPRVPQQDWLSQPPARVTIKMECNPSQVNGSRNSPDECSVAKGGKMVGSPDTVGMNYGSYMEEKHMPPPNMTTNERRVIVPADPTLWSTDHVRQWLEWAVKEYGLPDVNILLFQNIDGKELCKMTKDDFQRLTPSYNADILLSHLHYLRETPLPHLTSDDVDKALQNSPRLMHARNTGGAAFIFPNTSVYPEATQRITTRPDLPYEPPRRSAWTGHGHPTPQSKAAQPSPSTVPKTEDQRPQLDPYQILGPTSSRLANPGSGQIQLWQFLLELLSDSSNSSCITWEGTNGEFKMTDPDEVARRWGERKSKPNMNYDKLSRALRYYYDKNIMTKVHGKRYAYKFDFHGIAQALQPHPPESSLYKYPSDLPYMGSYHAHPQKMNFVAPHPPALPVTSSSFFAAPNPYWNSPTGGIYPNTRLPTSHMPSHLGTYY
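His-tagged ERG Ets domain (1 uM in the protein solution; 300mM KCl, 50mM Tris-HCl, 1mM EDTA, 1mM DTT, pH 7.5) received compound, then a probe mix of 5 nM fluorescein-DNA and 100nM Texas-615-DNA. Fluorescence polarization was read for both dyes.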
APEX1 inh: qHTS Assay for Inhibitors of the Human Apurinic/apyrimidinic Endonuclease 1 (APE1); DNA repair nuclease/redox regulator APEX1 (Homo sapiens), P27695; recombinant APE1, TAMRA/BHQ-2 abasic DNA cleavage fluorescence; Potency, µM (doses to about 65.8 µM), without a hit: at the top dose activity change, negative = inhibition, hits mostly inhibitors; hit rate 0.35% among 350,000; AID 2517, 2012;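 note: potency is the fitted concentration of half-maximal effect; plate controls were vehicle for no effect and reference inhibitor for full effect; nearly all actives have a fitted effect of over 55% in size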
Target sequence (P27695 whole entry, looked up): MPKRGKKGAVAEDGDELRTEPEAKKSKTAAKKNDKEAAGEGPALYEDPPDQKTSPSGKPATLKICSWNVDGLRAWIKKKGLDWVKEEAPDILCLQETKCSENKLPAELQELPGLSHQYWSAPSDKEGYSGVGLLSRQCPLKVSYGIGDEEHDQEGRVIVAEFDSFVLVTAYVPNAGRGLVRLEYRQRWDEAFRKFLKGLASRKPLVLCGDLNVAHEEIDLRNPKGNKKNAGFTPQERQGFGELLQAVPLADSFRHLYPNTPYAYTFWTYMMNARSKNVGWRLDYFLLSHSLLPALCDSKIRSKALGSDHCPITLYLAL
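Endonuclease cleavage of a quenched abasic-site DNA duplex (50 nM) by APE1 (0.75 nM) was tracked by TAMRA dequenching. Compounds were preincubated with enzyme 15 min at room temperature; data normalized to buffer-only and DMSO wells plus NSC13755 control.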
GCN5L2 inh-2: qHTS Assay for Inhibitors of GCN5L2: Hit confirmation | shares compounds with GCN5L2 inh-1 | GCN5L2 HAT, ThioGlo1 CoA fluorescence, 20 min | Potency, µM, hits mostly inhibitors | hit rate 70% among 140 | AID 588347, 2011
Numbers without * were called inactive; i = inactive; ? = inconclusive; . = no result given; [ ] = dose if it differs, or a comment. Most compounds without a hit are left out; they make up all but 0.88% or so of the library. Unless noted, calls come from the whole dose curve; as a rule, active = well fitted curve in the direction sought with a large enough effect; inconclusive = small, poorly fitted or top-dose-only effect, or another doubt; inactive = no such curve, though single readings can be large; an effect the other way counts as inactive or inconclusive.

SMILES	BLM inh	WRN inhibitor	GCN5L2 inh-1	RECQ1 helicase	ERG Ets-DNA blk	APEX1 inh	GCN5L2 inh-2
O=C(Nc1ccc(-c2nc3ccccc3s2)c(O)c1)C1=COCCO1	-22.6%	-26.9%	25.1µM*	-4.3%	-0.5%	?	22.9*
Cc1nc2ccc(NC(=O)c3cc([N+](=O)[O-])cc([N+](=O)[O-])c3Cl)cc2s1	-14.8%	10µM*	?	-1.8%	?	3.8%	8.13*
Cc1cc(C)c(C(=O)CSc2nnc(N)s2)c(C)c1	-3.7%	-3.0%	-6.6%	-13.2%	-4.5%	-1.7%	.
COc1ccc(CNC(=O)c2ccc3c(c2)N(Cc2cccc(Cl)c2)C(=O)c2ccccc2S3)c(OC)c1	-3.0%	.	2.6%	.	0.0%	.	.
CC(C)=CC(=O)Nc1ccc(S(=O)(=O)Nc2onc(C)c2C)cc1	-1.6%	-15.7%	-4.2%	.	-3.9%	-11.6%	.
Cc1nn(C(=O)c2ccccc2F)c(C)c1S(=O)(=O)N1CCCCCC1	-3.9%	.	1.1%	.	4.0%	.	.
O=C1CCCc2cc(S(=O)(=O)NCC3CCC(C(=O)Nc4ccc(Cl)cc4)CC3)ccc2N1 (centres undefined)	-0.7%	.	-0.3%	.	-5.7%	.	.
CC(=O)NC(=S)Nc1sc2c(c1C(N)=O)CCC(C)C2 (centres undefined)	-4.3%	-2.5%	20µM*	-10.9%	?	-1.4%	32.4*
COc1ccc(C(=O)N/N=C/c2ccc3cccc(OCc4ccccc4)c3n2)cc1	-3.6%	2.9%	?	-11.3%	11.2%	12.5%	22.9*
Cc1sc2ccccc2[n+]1CC(=O)c1ccccc1	-6.5%	10.8%	-1.3%	.	2.8%	17.4%	.
C[n+]1ccccc1/C=C/c1ccc(C#N)cc1	-4.4%	1.1%	?	.	4.9%	20.5%	28.9*
NS(=O)(=O)c1ccc(CCNC(=O)Cc2cccs2)cc1	-5.0%	6.1%	-14.2%	.	10.3%	42.7%	.
CC(=O)N1CCN(c2nc(-c3ccco3)c3c(c2C#N)CC(C)(C)SC3)CC1	-8.4%	-25.0%	-10.7%	-4.1%	-13.4%	1.2%	.
CCN1CCN(CCCNC(=O)c2cc3c(s2)-c2c(C)cccc2OC3)CC1	8.4%	.	-16.7%	.	1.9%	.	.
COC(=O)Cn1cccc1C(=O)c1ccccc1	-0.1%	2.2%	2.2%	-0.6%	5.0%	0.4%	.
Cc1ccc(N2C(=O)C3C(C(=O)c4ccccc4)=NN(c4ccccc4)C3C2=O)cc1 (centres undefined)	0.0%	-19.6%[57.1 µM]	20µM*	-10.2%	5.7%	4.2%	?
Cc1ccc(S(=O)(=O)N2[C@@H](c3ccc(Br)cc3)C(C(=O)O)=CC[C@H]2c2ccc(Cl)c(Cl)c2)cc1	.	-19.6%	28.2µM*	.	-16.9%	11.9%	12.9*
O=C(OCCN1C(=O)c2cccc3c(N4CCOCC4)ccc(c23)C1=O)c1cccc(Cl)c1	-7.3%	-5.1%	?	-7.2%	-0.3%	12.9%	?
CCSS(=O)(=O)c1cccc2cccnc12	1.6%	31.6µM*	3.16µM*	-1.8%	10.1%	3.0%	3.63*
CCOc1ccc(-n2c(C)cc(/C=C3/C(=N)N4C(=NC3=O)SN=C4S(C)(=O)=O)c2C)cc1	-16.8%	-12.5%	31.6µM*	-4.9%	12.1%	3.5%	?
O=C1C=CC(=O)C(C2=C3C(=O)N(CCc4ccccc4)CC(=O)N3CCC2)=C1	-10.8%	39.8µM*	14.1µM*	-15.2%	-4.9%	-4.7%	18.2*
CCCCc1cc(=O)oc2cc(C)c3c(C(C)(C)C)coc3c12	-4.6%	.	-6.4%	.	4.8%	.	.
CCOC(=O)c1sc(NC(=O)CSc2nnc(Cc3ccccc3)o2)c(C#N)c1C	-7.3%	?	?	-19.1%	-2.0%	-2.5%	10.2*
O=c1[nH][nH]c(C(F)(F)F)c1C=Nc1ccccc1	-5.3%	-17.2%	40.9%	-10.1%	1.0%	14.8%	.
CN(CC(=O)Nc1ccc(Cl)c(C(F)(F)F)c1)C(=O)C1CC(=O)N(C2CCCC2)C1 (centres undefined)	.	-4.5%	0.7%	.	-0.3%	4.6%	.
SMILES	BLM inh	WRN inhibitor	GCN5L2 inh-1	RECQ1 helicase	ERG Ets-DNA blk	APEX1 inh	GCN5L2 inh-2
CN(C)/C=C1\C=C2C(=O)c3ccccc3N2C1=O	-1.3%	-26.8%	17.8µM*	?	?	-5.9%	36.3*
O=C(NC[C@H](O)c1ccccc1)c1ccccc1	-0.4%	.	.	-0.6%	.	-1.7%	.
Cc1ccc(OC2C(O)COC2/C=C/C#Cc2ccc(C(C)(C)C)cc2)cc1 (centres undefined)	-4.5%[12.4 µM]	.	.	-3.4%[11.5 µM]	.	14.5%[12.4 µM]	.
COc1ccccc1NC(=O)Nc1ccc(Cl)c(S(=O)(=O)Nc2ccccc2OC)c1	-7.5%	-8.8%	-11.4%	-16.3%	-14.5%	33.1%	.
O=C(N/N=C/c1ccc2cccc(OCc3ccccc3)c2n1)c1ccc(Br)cc1	-8.3%	4.0%	?	-12.3%	-1.8%	12.5%	.
O=C(NCc1ccc(F)cc1)c1cc(-c2cccs2)on1	-3.4%	0.1%	-2.8%	7.6%	-1.5%	17.6%	.
CCN1C(=O)[C@H]2[C@H]3CN=C(SCc4ccc(C)cc4)N3[C@@](Cc3ccccc3)(C(=O)OC)[C@H]2C1=O	.	-5.1%	-4.8%	.	10.6%	-5.3%	.
Cc1cc(C)cc(-n2nnc(-c3nc(-c4ccccc4F)no3)c2C)c1	-2.9%	.	?	.	5.8%	.	.
COc1ccccc1NC(=O)c1cc2c([nH]c1=O)CC(C)(C)CC2=O	-4.2%	.	0.7%	.	0.4%	.	.
Nc1ccc(-c2nc3cc(N)ccc3n2CCO)cc1	0.1%	1.4%	?	1.3%	10.8%	0.3%	18.2*
